Yeast superoxide: caloric restriction mimetics inhibiting age-related superoxide in yeast | S. cerevisiae aged cells, superoxide DHE fluorescence; stronger effect = lower value | superoxide response (% of plate mean), % at 10 µM | hit rate 0.18% among 330,000;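 active = superoxide response under a set limit, about three screen SD below normal, cut at about 65% in these data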;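 note: yeast aged for seven days with compound at 30 °C before DHE staining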
Efflux pump inh: inhibitors of Candida antifungal efflux pumps expressed in yeast; S. cerevisiae Candida pump triplex, Nile Red efflux; hit rate 0.44% among 330,000; inhibition, % at 10 µM;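 active = plate passing quality check with inhibition over a set limit, or well fluorescence over plate mean plus 4 SD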;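 note: Nile Red retained in pooled yeast measured as flow cytometry median fluorescence; higher means more Nile Red kept so more efflux inhibition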
GRK2 aptamer HTS: human GRK2 inhibition via aptamer displacement; bead flow cytometry, FAM-aptamer displacement from GRK2; inhibition of aptamer binding, % at 10 µM; hit rate 0.59% among 330,000;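 active = inhibition of aptamer binding above 40%, roughly 3 SD of noise, on plates passing a quality check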;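 note: median bead fluorescence of bound FAM aptamer so fluorescent compounds give negative values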
ATG4B inh: ATG4B (human) cysteine protease inhibition; ATG4B cleavage of LC3-PLA2, NBD-HPC fluorescence, 1 h; inhibition, % at 8.33 µM; Q9Y4P1; hit rate 0.51% among 340,000; in the data active = inhibition above about 40%
Target sequence (Q9Y4P1 whole entry, looked up): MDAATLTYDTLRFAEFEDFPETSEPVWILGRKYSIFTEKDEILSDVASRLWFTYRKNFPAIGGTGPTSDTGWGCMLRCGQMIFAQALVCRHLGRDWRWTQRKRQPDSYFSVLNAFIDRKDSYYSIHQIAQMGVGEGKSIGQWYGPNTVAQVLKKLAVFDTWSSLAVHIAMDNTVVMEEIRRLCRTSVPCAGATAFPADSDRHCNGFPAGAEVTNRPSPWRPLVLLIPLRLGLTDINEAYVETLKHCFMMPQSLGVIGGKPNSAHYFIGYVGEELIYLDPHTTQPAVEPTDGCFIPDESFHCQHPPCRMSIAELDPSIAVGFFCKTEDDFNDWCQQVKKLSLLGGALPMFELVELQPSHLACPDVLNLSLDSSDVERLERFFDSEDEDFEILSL
ATG4B conf: ATG4B (human) inhibition, single-dose confirmed | AID 504757 | shares compounds with ATG4B inh | inhibition, % at 8.33 µM | hit rate 92% among 320 | ATG4B protease fluorescent substrate cleavage assay; in the data active = inhibition above about 39%
PLA2 counter: inhibits human PLA2, flagging false ATG4B inhibitors; shares compounds with ATG4B inh; inhibition, % at 8.33 µM; purified PLA2, NBD-C6-HPC fluorescence, 45 min; hit rate 66% among 1,600; in the data active = inhibition above about 50%
Target sequence (P04054 whole entry, looked up): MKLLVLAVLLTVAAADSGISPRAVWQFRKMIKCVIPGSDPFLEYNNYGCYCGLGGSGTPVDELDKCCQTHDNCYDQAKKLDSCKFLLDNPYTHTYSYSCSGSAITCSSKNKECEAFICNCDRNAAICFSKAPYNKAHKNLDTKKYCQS
Of the large screens only hits and unclear results are named; the others gave an inactive call (follow-up assays come after a bar, where shown). A selection: hits, their analogues and other compounds. The true share with any hit is near 1.6%.

O=C(NCCc1ccc(Cl)cc1)c1ccc2nc[nH]c2c1	none
O=C1C(Nc2ccccc2)=C/C(=N/S(=O)(=O)c2cccs2)c2ccccc21	ATG4B inh 72 | PLA2 counter 78
CCOC(=O)C1=C(C(F)(F)F)Nc2ncnn2C1c1cc(OC)ccc1OC (configuration not stated)	none
COc1ccc(C)cc1S(=O)(=O)N(CC(=O)Nc1cccc([N+](=O)[O-])c1)c1ccc(C)c(C)c1	ATG4B inh 88 | PLA2 counter 90
COc1cccc(NC(=O)C2COc3ccccc3O2)c1 (configuration not stated)	none
Cc1cc(/C=N/NC(=O)C(O)(c2ccccc2)c2ccccc2)c(C)n1-c1cccc(C(=O)O)c1	ATG4B inh 52 | PLA2 counter 57
O=C1/C(=C\c2cc(Cl)c(O)c(Cl)c2)SC(=S)N1Cc1ccccc1	ATG4B inh 44 | PLA2 counter 60
Cc1ccccc1Cn1cc(NC(=O)CSc2nc3c(c(C(F)(F)F)n2)CCc2ccccc2-3)cn1	ATG4B inh 78 | PLA2 counter 73
COc1cccc(-n2c(SCc3cc(=O)oc4cc(O)c(O)cc34)nc3ccccc3c2=O)c1	ATG4B inh 99 | PLA2 counter 100
Clc1cccc(Cl)c1CO/N=C/c1cccs1	none
COc1ccc(C2=NNC(c3cccs3)=Nc3ccc(OC)cc32)cc1	ATG4B inh 55 | PLA2 counter 60
O=c1c2c(ncn2C2CCCC2)n(Cc2ccccc2)c(=O)n1CCOc1ccccc1	none
COc1ccc(/C=C2/SC(=S)N(Cc3ccccc3)C2=O)cc1O	none
COc1ccccc1C(CNC(=O)CSc1ccc2ccccc2c1)N(C)C (configuration not stated)	none
CCOc1ccccc1NC(=O)CN1C(=O)C(=O)N(Cc2ccco2)C1=O	none
CCOC(=O)C1(Cc2ccc(Cl)cc2)CCN(C(C)Cc2ccc(O)c(OC)c2)CC1 (configuration not stated)	none
N=C1/C(=C\c2ccc(OC(=O)c3ccccc3Cl)cc2)C(=O)N=C2SC(N3CCOCC3)=NN12	ATG4B inh 58 | PLA2 counter 52
Cc1nnc(NC(=O)CCS(=O)(=O)Cc2ccccc2)s1	none
CCN1/C(=C2\SC(=S)N(Cc3ccccc3)C2=O)Sc2ccccc21	none
CC(C)c1nc(N2CCN(C(=O)c3ccco3)CC2)c2c3c(sc2n1)CCCC3	ATG4B inh 92 | PLA2 counter 90
CCOc1cc(N2CCOCC2)c(OCC)cc1NC(=O)c1ccc(S(=O)(=O)N(C)C)cc1	none
COC1=CC(=O)c2c(ccc3ncnc(N)c23)C1=O	ATG4B inh 62 (no result: Yeast superoxide, Efflux pump inh, GRK2 aptamer HTS) | ATG4B conf 49 | PLA2 counter inactive
O=C(O)COc1ccc(-c2nc(-c3ccccc3)c(-c3ccccc3)[nH]2)cc1	ATG4B inh 48 | PLA2 counter 59
CC(C(=O)N1CCOCC1)n1cc([N+](=O)[O-])cn1 (configuration not stated)	none
Cc1cccn2c(=O)c(/C=C(\C#N)C(=O)NCc3ccco3)c(N3CCCCC3)nc12	ATG4B inh 63 | PLA2 counter 60
CCCCCOc1ccc(CSC(=N)N)cc1[N+](=O)[O-]	ATG4B inh 64 | PLA2 counter 61
COCCN(C(=O)COC(=O)c1cc2ccccc2cc1O)c1c(N)n(Cc2ccccc2)c(=O)[nH]c1=O	none
O=c1c2cc3c(cc2[nH]c(=S)n1C1CCN(Cc2ccccc2)CC1)OCO3	ATG4B inh 59 | PLA2 counter 62
COc1ccc(C(=O)OCCCc2cc3ccccc3c(=O)o2)cc1	none
CCOc1ccc(S(=O)(=O)N(C)c2ccc(OCC(=O)NCCc3ccc(OC)cc3)cc2)cc1	none
COc1ccc(-c2nnc(CSc3nc4ccccc4c(=O)n3CC(C)C)o2)cc1OC	ATG4B inh 45 | ATG4B conf 74 | PLA2 counter inactive
COc1cccc(C(=O)Nc2cc(-c3cn4cccnc4n3)ccc2C)c1	none
Cc1ccc(S(=O)(=O)Nc2ccccc2C(=O)Nc2nc(-c3ccc(F)cc3)cs2)cc1	ATG4B inh 47 | PLA2 counter 60
O=C(COc1ccc(C(=O)c2ccccc2)cc1)NCC1CCCCC1	ATG4B inh 46 | PLA2 counter inactive
Fc1ccccc1C1CC(c2ccco2)=Nc2ccccc2S1 (configuration not stated)	ATG4B inh 53 | PLA2 counter 73
Cc1ccc(C)c(CNC(=O)Nc2ccccc2)c1	ATG4B inh 49 | PLA2 counter 51
CN(C)C(CNC(=O)c1ccc(NC(=O)CC#N)cc1)c1ccccc1 (configuration not stated)	ATG4B inh 47 | PLA2 counter 56
Cc1nn(Cc2c(F)c(F)c(F)c(F)c2F)c(C)c1NC(=O)c1cccc(COc2ccccc2Cl)c1	ATG4B inh 63 | PLA2 counter 56
COCCNC(=O)COC(=O)c1cc(-c2ccc(OC)cc2)nc2ccccc12	none
CC(C)c1ccc(NC2CCCN(C(=O)c3ccnc(Cl)c3)C2)cc1 (configuration not stated)	none
COc1ccccc1N1CCN(S(=O)(=O)c2ccc3nc(-c4ccccc4)[nH]c3c2)CC1	ATG4B inh 59 | PLA2 counter 58
O=C(Nc1ncc(Cc2ccccc2)s1)c1cccs1	none
CC(=O)N[C@H]1[C@H](Oc2ccc3c(c2)CCC2C3CC[C@]3(C)C(=O)CCC23)O[C@H](CO)[C@@H](O)[C@@H]1O (some centres not stated)	none
CC(C)CCOc1ccc(/C=C2\CCn3c2nc2cc(C(=O)O)ccc2c3=O)cc1	ATG4B inh 97 (no result: Yeast superoxide, Efflux pump inh, GRK2 aptamer HTS) | PLA2 counter 92
O=C(COC(=O)[C@@H]1CCCN1S(=O)(=O)c1ccccc1F)Nc1ccc(OC(F)F)cc1	none
Cc1nn(Cc2ccc(Cl)cc2Cl)c(C)c1NC(=O)c1ccc(COc2cc(Cl)ccc2Cl)o1	none
O=C1NC2(CCCCC2)C(=O)N1Cc1cccc(C(F)(F)F)c1	none
CCCC(=O)C1=C(N2CCCCC2)CC(C)(C)C(C(=O)OC)C1=O (configuration not stated)	none
O=C1CCCC2=C1C1(CCCCC1)N=C(Nc1nc3ccccc3s1)N2	ATG4B inh 55 | PLA2 counter inactive
O=C(O)C/C=C(/NC(=O)OCc1ccccc1)C(=O)OCc1ccccc1	none
O=C(NCCO)C(O)C(O)C(=O)NCCO (configuration not stated)	none
COc1ccc(Br)cc1CNC(=O)CN1C(=O)C(c2ccccc2)Oc2cccnc21 (configuration not stated)	ATG4B inh 59 | PLA2 counter 67
CC(C)(C)c1ccc(OCc2ccc(C(=O)N/N=C3\CC4CC=CC34)cc2)cc1 (configuration not stated)	ATG4B inh 49 | PLA2 counter 56
O=C1c2cccc(Cl)c2C(=O)c2c1cccc2N1CCCC1	ATG4B inh 48 | PLA2 counter 63
COc1cc(/C=C/C(O)=C/C(=O)/C=C/c2ccc(O)cc2)ccc1O	ATG4B inh 48 | PLA2 counter inactive
